Laboratory results: PubChem BioAssay AID1347131 (National Center for Advancing Translational Sciences (NCATS), 2019)
Out of some 410,000 compounds screened, about 2,000 (0.49%) were called active. Not shown: some 8% with an inconclusive outcome. Calls follow the shape of the full dose curve; tested in HEK293 reporter line. What follows is part of a selection rich in actives, with near analogues and random picks from the rest. Entries that show only a call come without a potency.

test: qHTS Assay for Foot and Mouth Disease Virus Antivirals: Primary Screen against the MLPCN compound library; details: FMDV antiviral cell-based qHTS; series mostly up to 57.9 µM; also: nearly all actives have a fitted effect of over 55% in size
Potency is read from the fitted curve at half-maximal effect.

| SMILES | Potency |
| --- | --- |
| CC(C)c1cc(Br)ccc1OCCCN1C(=O)NC(C)(C)C1=O | 28.2 µM (active) |
| COc1ccc2[nH]cc(CCNc3ccnc(-c4cccnc4)n3)c2c1 | inactive |
| CC(C)CC(=O)Nc1nnc(SCC(=O)Nc2ccc(F)cc2)s1 | inactive |
| CCn1c(=S)sc2c(=O)n(CC(=O)Nc3cccc(Cl)c3)c(C)nc21 | inactive |
| CN(c1ccc(OCC(=O)Nc2ccc(S(N)(=O)=O)cc2)cc1)S(=O)(=O)c1ccc(F)cc1 | inactive |
| Cc1ccc(C(=O)COC(=O)c2cccc(NC(=O)c3ccc([N+](=O)[O-])cc3[N+](=O)[O-])c2)cc1 | 20 µM (active) |
| COc1ccc([N+](=O)[O-])cc1NC(=O)C(C)OC(=O)C1CCCC1 (stereo not drawn) | inactive |
| COCC(=O)N1CCC2(CC1)CCN(c1ccc(-c3ccccc3)cc1)CC2 | inactive |
| O=C1/C(=C/c2ccc(O)c([N+](=O)[O-])c2)SC(=S)N1Cc1ccccc1 | inactive |
| CC(=O)c1ccc(NC(=O)c2noc3c2CCC3)cc1 | 20 µM (active) |
| Cc1ccc(C)c(N2CCN(C(=O)c3cnn(-c4ccccc4Cl)c3C3CCN(C(=O)OC(C)(C)C)CC3)CC2)c1 | inactive |
| Cc1ccc(S(=O)(=O)Nc2c(C)cc([N+](=O)[O-])cc2C)cc1 | inactive |
| CC(=O)c1cccc(NC(=O)CNC(=O)c2cc3ccccc3o2)c1 | inactive |
| Cc1sc2ncnc(NCC(c3ccco3)N3CCCC3)c2c1C (stereo not drawn) | inactive |
| c1csc(Cn2nnnc2CN2CCN(c3nc4ccccc4s3)CC2)c1 | 17.8 µM (active) |
| N/C(=N\N=C\c1ccc2c(c1)OCO2)c1nonc1N | 17.8 µM (active) |
| COc1cccc(CNC(=O)c2cccc(S(=O)(=O)N3CCN(c4ccc(F)cc4)CC3)c2)c1 | inactive |
| Cc1ccsc1C(=O)Nc1ccc2c(c1)OCCO2 | 22.4 µM (active) |
| Cc1ccc(C(=O)Nc2cc(-c3nc4cc(Cl)ccc4o3)ccc2C)c(C)c1 | inactive |
| Cc1cc2nc(-c3ccc[nH]c3=O)[nH]c2cc1C | 12.6 µM (active) |
| COc1cccc(/C=N/NC(=O)c2cc3c(OC)cccc3[nH]2)c1OC | inactive |
| Cc1nn2cc(-c3ccc(OC(C)C)cc3)nc2s1 | 14.1 µM (active) |
| CCN1CCN(C(=O)C2CCN(c3nnc(C)c4c(C)n(-c5ccc(C)cc5)nc34)CC2)CC1 | inactive |
| COc1ccc(CCN(C)C(=O)c2cc(S(=O)(=O)N3CCCCC3)ccc2Cl)cc1OC | inactive |
| COc1ccc(NS(=O)(=O)c2ccc(-n3cccn3)cc2)cc1OC | inactive |

| SMILES | Potency |
| --- | --- |
| CCOC(=O)CC1(C)NC(C(=O)O)C(C)(C)S1 (stereo not drawn) | inactive |
| Cc1cc(NC(=O)c2ccc(N(C)S(=O)(=O)c3ccccc3)cc2)no1 | inactive |
| CN1/C(=C\C(=O)COC(=O)CNC(=O)c2ccc3ccccc3c2)C(C)(C)c2ccccc21 | inactive |
| CC(=O)c1sc(NC(=O)C2CC(=O)N(Cc3ccccc3)C2)nc1-c1ccccc1 (stereo not drawn) | inactive |
| Cc1nnc(SCC(=O)N2CCCC2)n1-c1ccc(F)cc1 | inactive |
| C=CCN1CC[C@]23c4c5ccc(O)c4O[C@H]2/C(=N/NC(=O)c2ccccc2)CC[C@@]3(O)[C@H]1C5 | inactive |
| COc1cc(NC(=O)Cc2ccc(S(=O)(=O)N3CCOCC3)s2)c(OC)cc1Cl | inactive |
| Cc1ccc(/C=C/c2nc3ccccc3n2S(=O)(=O)c2cccc(Cl)c2)cc1 | 8.91 µM (active) |
| COc1ccc(NC(=O)c2cc(-c3ccccn3)nc3ccccc23)cc1S(=O)(=O)N(C)C | inactive |
| Cc1cc2oc(C(=O)NC3CCS(=O)(=O)C3)cc(=O)c2cc1C (stereo not drawn) | inactive |
| CCN(C(=O)COC(=O)/C=C/c1cccc(Br)c1)C1CCS(=O)(=O)C1 (stereo not drawn) | inactive |
| Cc1cc2sc3ccc(C#CC4(O)CCCCC4)cc3c(=O)c2cc1C | inactive |
| CN(C)/C=C/C(=O)c1cccc(Oc2ncccn2)c1 | inactive |
| Cc1ccc(-c2nc(CCNC(=O)c3ccco3)cs2)cc1 | inactive |
| O=C(c1ccco1)N1CCN(c2ncnc3c(-c4ccc(Cl)cc4)nsc23)CC1 | inactive |
| CC(=O)c1sc(NC(=O)c2cc(-c3ccccc3)nn2-c2ccccc2)nc1C | inactive |
| COc1ccc(CN2C(=O)NC(=O)/C(=C/c3ccoc3)C2=O)cc1 | inactive |
| CSc1ccccc1OCc1cc(C(=O)NCC(C)(C)N2CCOCC2)no1 | inactive |
| Cc1ccc(NC(=O)c2ccc(NC(=O)c3ccccc3)cc2)cc1C | inactive |
| CC(C(=O)Nc1cccc(C#N)c1)n1nc(-c2ccccc2)c2c(c1=O)CCCC2 (stereo not drawn) | inactive |
| CCOc1ccc(/C=C2\CCc3ccccc3C2=O)cc1 | 20 µM (active) |
| Cc1ccc(C(=O)COC(=O)c2cc(Cl)ccc2O)cc1[N+](=O)[O-] | inactive |
| COc1ccc(-c2cc(C(F)(F)F)nc(N3CCN(C)CC3)n2)cc1OC | inactive |
| Cc1cccnc1NC(=O)c1cc2ccccc2oc1=O | 10 µM (active) |
| Cc1cc(=S)nc(-c2ccccn2)[nH]1 | inactive |

| SMILES | Potency |
| --- | --- |
| CCCCCn1c(CCCNC(=O)c2cccc(C)c2)nc2ccccc21 | inactive |
| c1ccc(C2=Nn3c(nnc3-c3ccccn3)SC2)cc1 | inactive |
| CCCN1C(=O)c2cc(C(=O)Nc3ccccc3OC)ccc2C1Nc1ccccc1OC (stereo not drawn) | inactive |
| Cc1ccc(-c2cc(-c3ccc(F)cc3)nc(N)c2C#N)o1 | inactive |
| CC(=O)Nc1ccc(S(=O)(=O)N(C)CC(=O)Nc2ccc(Br)cc2F)cc1 | inactive |
| COc1ccc(Br)cc1CNC(=O)CCc1nc(-c2ccc(C)cc2)no1 | inactive |
| c1nc(NCc2ccc3c(c2)OCO3)c2cc(-c3ccc4c(c3)OCCO4)ccc2n1 | inactive |
| CCc1cccc(C)c1Nc1c(-c2ccccc2)nc2sccn12 | inactive |
| CC(C)C(=O)N1CCN(c2nc(-c3ccccc3)c3c(c2C#N)CCCC3)CC1 | 22.4 µM (active) |
| CC1CCC(C(C)C)C(OC(=O)Cn2c(-c3ccc(Br)cc3)[n+](C)c3ccccc32)C1 (stereo not drawn) | 15.8 µM (active) |
| CN(C)S(=O)(=O)c1ccc(C(=O)N2CCC(c3nc4ccccc4o3)CC2)cc1 | inactive |
| O=C(Nc1cccc(-c2ccc(N3CCCCC3)nn2)c1)C(F)(F)F | 14.1 µM (active) |
| COc1ccc(N=Nc2ccc3ccccc3c2)c(O)c1 | 22.4 µM (active) |
| Cc1nn2c(=O)cc(COC(=O)c3ccc(C(C)(C)C)cc3)nc2s1 | inactive |
| O=C(/C=C/c1ccco1)N1CCN(C/C=C/c2ccccc2)CC1 | inactive |
| O=C(COc1ccc(Oc2ccccc2)cc1)NCc1cn2ccccc2n1 | inactive |
| Cc1ccn2c(/C=N/OCc3cccc(F)c3)c(-c3ccc(Cl)cc3)nc2c1 | inactive |
| CCc1ccc(NC(=O)CSCc2nc(N)nc(Nc3ccccc3CC)n2)cc1 | inactive |
| CC(=O)c1cc(-c2ccccc2)n(CC(=O)Nc2ccc(C)c(C)c2)c1C | inactive |
| COC1=CC(=O)c2ccccc2C1=O | inactive |
| COc1ccc2c(c1)C1(C)CC(C)(C)N2C(=O)N1c1ccccc1 (stereo not drawn) | inactive |
| COc1ccc(N2CCN(C(=O)Cn3cnc4c(cnn4-c4ccc(C)cc4)c3=O)CC2)cc1 | inactive |
| COc1ccc(CN2CCNC(=O)C2CC(=O)NC2CCCC2)c(OC)c1 (stereo not drawn) | inactive |
| CCC(C)NC(=O)c1cc(-c2ccccc2O)on1 (stereo not drawn) | inactive |
| COc1cc(/C=C2/C(=O)ON=C2c2ccccc2)ccc1O | inactive |

| SMILES | Potency |
| --- | --- |
| Brc1ccc(OCc2ccccc2)c(CNCc2ccncc2)c1 | 20 µM (active) |
| CC1c2cc3c(cc2CCN1C(=O)c1ccc(C(F)(F)F)cc1)OCCCO3 (stereo not drawn) | inactive |
| Cc1ccc(NC(=O)C(=O)NCC2(c3ccccc3)CCCC2)cc1C | inactive |
| CCC(=O)N1CCc2cc(Br)cc(S(=O)(=O)CCC(=O)NCc3ccccc3OC)c21 | inactive |
| O=C(NCCCCc1ccccc1)NC[C@@H]1CC[C@@H](Cc2ccc(-c3ccccc3)cc2)O1 | inactive |
| CCOc1ccc(C(=O)Nc2ccc3nc(SCC(=O)N(C)c4ccccc4)sc3c2)cc1 | inactive |
| O=C(NCCN1CCC(n2c(=O)[nH]c3ccccc32)CC1)c1ccc(Cl)cc1 | inactive |
| O=C(N/N=C/c1cccs1)C(O)c1ccccc1 (stereo not drawn) | inactive |
| COc1ccc2nc(C)cc(SCC(=O)N/N=C/c3c(OC)ccc4ccccc34)c2c1 | inactive |
| NC(=O)[C@@H]1CC2(CC(c3cccc(NC(=O)CC(c4ccccc4)c4ccccc4)c3)=NO2)CN1C(=O)COc1ccc(Cl)cc1 (stereo partly drawn) | inactive |
| Cc1cccc(-n2nnnc2SCC(=O)NCC2CCCO2)c1 (stereo not drawn) | inactive |
| O=C(/C=C/c1cc([N+](=O)[O-])ccc1OC(F)F)Nc1cccc([N+](=O)[O-])c1 | inactive |
| CC(C)Oc1ccc(CN2CCC2(C)C(=O)Nc2cccc(Oc3ccccc3)c2)cc1 (stereo not drawn) | inactive |
| O=C1CC(c2ccco2)CC(O)=C1C=NCCN1CCN(C(=O)Nc2ccc(Cl)cc2)CC1 (stereo not drawn) | inactive |
| Cc1nc2ccccc2c2oc(C(=O)N3CC(C)CC(C)C3)cc12 (stereo not drawn) | inactive |
| COc1ccc(S(=O)(=O)N2CCCN(CCC(=O)Nc3cccc(C(F)(F)F)c3)CC2)cc1 | inactive |
| Cc1cccc(C(=O)O/N=C(\N)c2ccccn2)c1 | 8.91 µM (active) |
| CCN(CC)c1ccc2c(Cl)c(Br)c(=O)oc2c1 | 31.6 µM (active) |
| Cc1cccc(C)c1-n1nnnc1C(c1ccnc2ccccc12)N(CCN(C)C)Cc1ccccc1 (stereo not drawn) | inactive |
| O=C(/C=C/Nc1ccc(F)cc1F)c1ccco1 | 10 µM (active) |
| Cc1ccc2nc(NC(=O)c3cc(-c4ccco4)nc4ccccc34)sc2c1 | inactive |
| CCCCN1C[C@H](CSC)[C@@H](CC(=O)NC)C1=O | inactive |
| CC(=O)N1CCN(c2ccc(NC(=O)c3cccc(F)c3)cc2)CC1 | inactive |
